Bioassay records from PubChem.
ELG1 repair inh – blocks ELG1-dependent DNA repair in HEK293T cells; Potency, µM (highest dose often 46.1 µM), without a hit: top-dose activity change, negative = inhibition, hits mostly inhibitors; HEK293T ELG1-luciferase reporter, luminescence, 16 h; DNA damage induced by 5-fluorouridine; 330,000 compounds, 2.3% hits; further: potency means the concentration at half of the fitted maximal effect; nearly all actives have a fitted effect of over 55% in size
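Overnight (16 hr) co-exposure of 2,000 cells/well to 5-fluorouridine and compound at 37 °C preceded detection. Luciferase was quantified via ONE-Glo luminescence; loss of signal denotes inhibition.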
TDP1 cell noCPT – qHTS for Inhibitors of human tyrosyl-DNA phosphodiesterase 1 (TDP1): qHTS in cells in absence of CPT | DT40 Tdp1-/- hTDP1 cells, no CPT, ATP luminescence, 48 h | Potency, µM (doses to about 46.2 µM), without a hit: top-dose activity change, negative = growth inhibition, actives largely listed as inhibitors | 420,000 compounds, 15% hits | AID 686978, 2013; further: potency means the concentration at half of the fitted maximal effect; nearly all actives have a fitted effect of over 55% in size
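Luminescent ATP content (CellTiter-Glo) served as the growth readout. Knockout chicken DT40 cells expressing human TDP1 were exposed to compounds without camptothecin for a minimum 48 hr at 37 °C.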
HT1080 IDH1KD tx – HT-1080 IDH1 knockdown cell toxicity (counter line); HT-1080 IDH1 knockdown viability, ATP luminescence, 48 h; Potency, µM (top dose mostly 46.1 µM), for the others: at the highest dose activity, negative = toxicity, actives largely listed as cytotoxic; 360,000 compounds, 2% hits; AID 686971;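 further: potency means the concentration at half of the fitted maximal effect; 0% = DMSO wells and -100% = cell-free medium wells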
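After a 2 h attachment period, IDH1KD HT-1080 cells took pin-transferred compound for 48 h at 37 °C; ATP-based luminescence after 10 min room-temperature reagent incubation reported viability.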
DT40 TDP1 CPT – growth inhibition of DT40 Tdp1-/-;hTDP1 cells with camptothecin (screen for TDP1 inhibitors) | chicken DT40 Tdp1-/-;hTDP1 cells + 20 nM CPT, ATP luminescence, 48 h | Potency, µM (highest dose often 46.2 µM), for inactives: at the highest dose activity change, negative = growth inhibition, hits mostly inhibitors | 420,000 compounds, 12% hits | AID 686979; further: potency means the concentration at half of the fitted maximal effect; nearly all actives have a fitted effect of over 55% in size
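Cell growth measured by CellTiter-Glo luminescence after a minimum 48 h, 37 C compound exposure with 20 nM CPT in Tdp1-knockout DT40 cells stably expressing hTDP1, seeded 400/well; qHTS titration format.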
IL1B secr inh – inflammasome signaling inhibition, IL-1 beta readout; AID 743279; activity change, % at 57.5 µM; 360,000 compounds, 4.7% hits; THP-1 LPS/ATP IL-1B secretion, AlphaLISA, 16 h; hits give low values; in the data active means activity change below about -50%; inconclusive means mostly about -30% to -49%
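Secreted IL-1B measured by AlphaLISA bead assay after 16 h compound exposure of THP-1 cells; compounds (final up to 57.5 uM) added 1 h before LPS (250 ng/mL) and ATP (1.25 mM) stimulation; lower signal means less secretion.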
HT1080-NT tox – kills 2HG-producing HT-1080-NT fibrosarcoma cells; HT-1080-NT fibrosarcoma viability, CellTiter-Glo ATP luminescence, 48 h; Potency, µM (series often up to 46.1 µM), without a hit: top-dose activity, negative = less viability, hits mostly cytotoxic; 360,000 compounds, 1.6% hits; AID 686970;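 further: NT is the 2HG producing partner of a matched IDH1 knockdown line; potency means the concentration at half of the fitted maximal effect; 0% = DMSO-treated cells and -100% = media-only wells without cells; nearly all actives have a fitted effect of over 55% in size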
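HT-1080-NT; 750 cells/well; 5% FBS RPMI; 48 h compound, 37 degrees C; CellTiter-Glo luminescence; curve fitting and curve-class assignment.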
Active calls of the source: *. Most compounds without a hit are left out; they make up all but 19% or so of the library. Unless noted, the call rests on the fitted dose curve; in most records, active means well fitted curve in the direction sought with a large enough effect; inconclusive means small, poorly fitted or top-dose-only effect, or another doubt; inactive means no such curve, though single readings can be large; an effect the other way counts as inactive or inconclusive. Unless noted, on the % scale 0 is the no-effect control and ±100 the full control effect.

For COc1ccccc1S(=O)(=O)N1CCN(c2nc(-c3cccs3)nc3ccccc23)CC1 the results were TDP1 cell noCPT 7.9µM*, HT1080 IDH1KD tx 0%, DT40 TDP1 CPT 10µM* and HT1080-NT tox 7%.
CN1C(=O)C(CC(=O)NCC2CCCCC2)SC1=Nc1ccccc1 (stereo unspecified) was read as ELG1 repair inh -12%, TDP1 cell noCPT inconclusive, HT1080 IDH1KD tx -4%, DT40 TDP1 CPT inconclusive, IL1B secr inh inconclusive and HT1080-NT tox -2%.
For CCS(=O)(=O)Nc1ccc(C(=O)c2ccccc2)cc1 the results were ELG1 repair inh -6%, TDP1 cell noCPT -17%, HT1080 IDH1KD tx -5%, DT40 TDP1 CPT -11%, IL1B secr inh -52* and HT1080-NT tox -3%.
For Cc1ccc(-c2nnc(Nc3ccc(Cl)cc3)c3ccccc23)cc1S(=O)(=O)N1CCOCC1 the results were TDP1 cell noCPT 3.7µM* and DT40 TDP1 CPT 13µM*.
Screening Cc1cc(C)c(C(=O)COc2cccnc2[N+](=O)[O-])cc1C returned ELG1 repair inh inconclusive, TDP1 cell noCPT 5.8µM*, HT1080 IDH1KD tx inconclusive, DT40 TDP1 CPT 4.1µM*, IL1B secr inh 2 and HT1080-NT tox inconclusive.
O=C(CN(C(=O)CNC(=O)c1cccs1)c1ccc(F)cc1)NC1CCCC1 was read as ELG1 repair inh 1%, TDP1 cell noCPT 2%, HT1080 IDH1KD tx 12%, DT40 TDP1 CPT 1%, IL1B secr inh 1 and HT1080-NT tox 2%.
Screening Cc1ccc(NS(=O)(=O)c2ccc3c(c2)NC(=O)CCS3)c(C)c1 returned ELG1 repair inh 2%, TDP1 cell noCPT inconclusive, HT1080 IDH1KD tx -10%, DT40 TDP1 CPT 23µM*, IL1B secr inh -6 and HT1080-NT tox -25%.
Screening Cc1ccc(NC(=O)C(C)OC(=O)COc2cccc(C(F)(F)F)c2)cc1 (stereo unspecified) returned ELG1 repair inh inconclusive, TDP1 cell noCPT 2%, HT1080 IDH1KD tx 5%, DT40 TDP1 CPT -10%, IL1B secr inh 8 and HT1080-NT tox 11%.
`Cc1ccc2c(/C=C/c3ccc(N(C)C)cc3)ccnc2c1` gave TDP1 cell noCPT inconclusive and DT40 TDP1 CPT 11µM*.
For COc1ccc(S(=O)(=O)N2CCC(C(=O)NC3CCCC3)CC2)cc1C the results were ELG1 repair inh 1%, TDP1 cell noCPT -14%, HT1080 IDH1KD tx 4%, DT40 TDP1 CPT 8%, IL1B secr inh 4 and HT1080-NT tox -6%.
Screening Cc1ccc(S(=O)(=O)N2CCCCC2)cc1NC(=O)CCNC(=O)c1ccc([N+](=O)[O-])cc1 returned ELG1 repair inh -28%, TDP1 cell noCPT 16µM*, HT1080 IDH1KD tx -3%, DT40 TDP1 CPT 23µM*, IL1B secr inh 8 and HT1080-NT tox -5%.
`COc1ccc(/C=C/C(=O)NC(=S)Nc2ccc(C(=O)O)cc2)cc1` gave ELG1 repair inh 0%, TDP1 cell noCPT 3%, HT1080 IDH1KD tx 4%, DT40 TDP1 CPT -12%, IL1B secr inh 0 and HT1080-NT tox 0%.
COc1cccc(Nc2nc3cc(C)ccc3nc2NS(=O)(=O)c2ccc(Cl)cc2)c1 was read as TDP1 cell noCPT 4.1µM* and DT40 TDP1 CPT 5.2µM*.
Screening COc1ccc(C=O)cc1COc1ccc2c(c1)OCO2 returned ELG1 repair inh 14%, TDP1 cell noCPT 4.6µM*, HT1080 IDH1KD tx 23µM*, DT40 TDP1 CPT 3.7µM*, IL1B secr inh 47 and HT1080-NT tox inconclusive.
Screening CC1(C)CC(=O)C=C(NNC(=O)c2ccccc2)C1 returned ELG1 repair inh 3%, TDP1 cell noCPT -13%, HT1080 IDH1KD tx 0%, DT40 TDP1 CPT -1%, IL1B secr inh -18 and HT1080-NT tox 15%.
Screening O=C(O)C1(O)CC(O)C(O)C(O)C1 (stereo unspecified) returned TDP1 cell noCPT -4% and DT40 TDP1 CPT 4%.
CC1=C(C(=O)OCc2ccccc2)C(c2cccnc2)n2nnnc2N1 (stereo unspecified) was read as ELG1 repair inh -13%, TDP1 cell noCPT 16µM*, HT1080 IDH1KD tx -12%, DT40 TDP1 CPT inconclusive, IL1B secr inh 34 and HT1080-NT tox 2%.
Screening COc1ccccc1CNC(=O)C1CCN(S(=O)(=O)c2c(C)noc2/C=C/c2cccs2)CC1 returned TDP1 cell noCPT 18µM* and DT40 TDP1 CPT 18µM*.
C#CCN(C[C@H]1[C@H](OC(=O)NCCCCCC)[C@H](OC(=O)NCCCCCC)C[C@@H](C(=O)OC)[C@H]1C(=O)OC)S(=O)(=O)c1ccc(C)cc1 was read as TDP1 cell noCPT 5.8µM*, HT1080 IDH1KD tx -3%, DT40 TDP1 CPT 4.1µM*, IL1B secr inh -20 and HT1080-NT tox -2%.
For O=C1NC(Cc2ccccc2)c2nc3ccc(Br)cc3c(=O)n2-c2cc(Cl)ccc21 (stereo unspecified) the results were ELG1 repair inh 11%.
Screening COc1ccccc1/C=C/C(=O)N1CCN(S(=O)(=O)c2cc(C)ccc2C)CC1 returned ELG1 repair inh inconclusive, TDP1 cell noCPT inconclusive, HT1080 IDH1KD tx -22%, DT40 TDP1 CPT inconclusive, IL1B secr inh -16 and HT1080-NT tox -21%.
Screening COc1ccc(CNC(=O)Cn2c(=O)cc(-c3ccccc3)c3c(C)nn(C)c32)cc1 returned TDP1 cell noCPT -4% and DT40 TDP1 CPT -5%.
Screening CC[C@H]1NC(=O)[C@@H](NC(=O)c2ncccc2O)[C@@H](C)OC(=O)[C@H](c2ccccc2)NC(=O)[C@@H]2CC(=O)CCN2C(=O)[C@H](Cc2ccccc2)N(C)C(=O)[C@@H]2CCCN2C1=O returned TDP1 cell noCPT -8% and DT40 TDP1 CPT 11%.
Cc1c(C)c2ccc(OC(C)C(=O)NCc3ccccn3)cc2oc1=O (stereo unspecified) was read as ELG1 repair inh 28%, TDP1 cell noCPT 1%, HT1080 IDH1KD tx 22%, DT40 TDP1 CPT 10%, IL1B secr inh -25 and HT1080-NT tox 6%.
For C/C(=N\NC(=O)c1ccccc1O)c1cccs1 the results were ELG1 repair inh inconclusive, TDP1 cell noCPT 23µM*, HT1080 IDH1KD tx inconclusive, DT40 TDP1 CPT -12%, IL1B secr inh 5 and HT1080-NT tox inconclusive.
